Source: the supplement of paper PMC3616981
± gives the standard deviation of the averaged measurements.

Compound: CC(C)c1cccc(C(C)C)c1N1C(=O)c2ccc(O)cc2C1=O
Assay: BioMAP readout fold decrease vs vehicle (vehicle/treated); higher = stronger decrease of the readout vs vehicle (values <1 mean increase)
Protocol: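 BioSeek BioMAP human primary cell (co-)culture systems (3C, 4H, LPS, SAg, BE3C, CASM3C, hDFCGF, KF3CT) treated with 5HPP-33 at 1.48, 4.44, 13.3 and 40 µM. Read-outs are protein levels by ELISA, proliferation and SRB total protein. Duplicate rows per assay are averaged as replicates. Tested in ToxCast Phase II for this study; exposure time not stated.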
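Also: Co-cultures of keratinocytes, bronchial epithelial and smooth muscle cells, fibroblasts, HUVECs and PBMCs under stimuli like LPS, TNF-α, IFN-γ, IL-1β, TGF-β or EGF, SRB reflecting cytotoxicity.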

Target	BioMAP readout fold decrease (1.48 µM)	BioMAP readout fold decrease (4.44 µM)	BioMAP readout fold decrease (13.3 µM)	BioMAP readout fold decrease (40 µM)
hDFCGF_SRB	1 ± 0.034	0.959 ± 0.0096	1.19 ± 0.017	2.06 ± 0.21
LPS_SRB	0.935 ± 0.012	1.032 ± 0.0086	1.277 ± 0.0063	1.87 ± 0.066
KF3CT_TGFb1	1.03 ± 0.011	1.044 ± 0.0031	1.11 ± 0.021	2.33 ± 0.15
hDFCGF_MIG	1.01 ± 0.012	1.01 ± 0.0026	1.02 ± 0.027	1.42 ± 0.031
hDFCGF_EGFR	1.0619 ± 0.00028	1.02 ± 0.028	1.19 ± 0.025	1.291 ± 0.0087
BE3C_PAI1	1.18 ± 0.056	1.236 ± 0.012	1.5 ± 0.03	1.91 ± 0.13
LPS_PGE2	0.966 ± 0.071	0.863 ± 0.057	0.841 ± 0.037	0.776 ± 0.044
3C_ICAM1	1.05 ± 0.025	1.05 ± 0.019	1.02 ± 0.013	1.08 ± 0.087
KF3CT_ICAM1	0.999 ± 0.092	1.03 ± 0.037	0.9245 ± 0.0078	1.08 ± 0.062
SAg_CD38	1.01 ± 0.025	1.34 ± 0.061	2.26 ± 0.16	5.07 ± 0.81
SAg_CD69	1.13 ± 0.076	1.24 ± 0.035	1.52 ± 0.077	3.2 ± 0.15
hDFCGF_Proliferation	1.22 ± 0.13	2.66 ± 0.091	4.594 ± 0.011	12.1 ± 0.038
3C_Eselectin	1.04 ± 0.051	1.056 ± 0.0015	0.99 ± 0.023	1.39 ± 0.034
SAg_Proliferation	1.22 ± 0.15	1.7 ± 0.1	1.76 ± 0.053	10.3 ± 0.41
hDFCGF_VCAM1	1.18 ± 0.2	1.32 ± 0.063	2.03 ± 0.15	4.4 ± 0.3
LPS_TissueFactor	0.905 ± 0.021	0.9505 ± 0.0063	1.04 ± 0.02	1.21 ± 0.024
hDFCGF_MCSF	1.03 ± 0.01	0.98 ± 0.05	1.21 ± 0.024	2.01 ± 0.16
KF3CT_IL1a	0.969 ± 0.029	0.992 ± 0.045	0.987 ± 0.034	2.08 ± 0.17
BE3C_uPA	1.07 ± 0.019	1.017 ± 0.0048	1.027 ± 0.0098	1.15 ± 0.042
KF3CT_TIMP2	1 ± 0.025	0.978 ± 0.038	1.08 ± 0.075	2.5 ± 0.22
SAg_MCP1	1.08 ± 0.023	0.997 ± 0.021	0.892 ± 0.0095	4.61 ± 0.68
4H_uPAR	1.2 ± 0.045	1.3 ± 0.038	1.361 ± 0.0024	2.33 ± 0.26
SAg_MIG	1.05 ± 0.017	1.04 ± 0.012	1.07 ± 0.034	7.73 ± 1.1
BE3C_MMP1	1.073 ± 0.0092	1.01 ± 0.017	0.9184 ± 0.0038	0.854 ± 0.0042
